Bioassay records: PubChem BioAssay, National Center for Advancing Translational Sciences (NCATS)
This is a sample that favours compounds with a hit; in the whole collection about 3.8% have one here.
KCNH2 3.1 inh – blocks the human KCNH2 3.1 channel isoform; U2OS KCNH2 3.1, thallium flux FluxOr; hits give low values; activity change, % (tested at about 1.8 µM); actives 0.95% (n = 340,000);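 active = maximum activity change below -70%; inconclusive = maximum activity change from -70% to -50%; inactive = maximum activity change above -50%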;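 also: thallium influx rate constant from kinetic fluorescence after stimulation buffer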
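U2OS cells transduced with KCNH2 3.1 mutant virus (1.77 x 10^8 /mL, 4 h), plated overnight at 37 C, loaded 45 min with FluxOr dye plus Red40 quencher. Thallium flux rate constant from kinetic reads after stimulation buffer, normalised to controls.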
KCNH2 WT inh – inhibitors of human wildtype KCNH2 potassium channel; Q12809; U2OS, BacMam KCNH2, thallium flux FluxOr; hits give low values; activity change, % at 1.84 µM; actives 0.37% (n = 340,000);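 active = maximum activity change below -70%; inconclusive = maximum activity change between -70% and -50%; inactive = maximum activity change above -50%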
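U2OS cells were transduced with wild-type KCNH2 virus (2.03 x 10^8 / mL) for 4 h at room temperature, then cultured overnight at 37 C. Thallium flux was read with FluxOr dye. Rate constants were normalized to DMSO controls.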
VDR inhibitor – blocks the human vitamin D receptor. AID 504847. VDR-SRC2-3 peptide fluorescence polarization, 2 h. actives 0.93% (n = 400,000). Potency, µM, most hits filed as inhibitors. P11473
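Measured by FP: displacement of SRC2-3 coactivator peptide from VDR by library compounds, following a two-hour ambient incubation.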
CBFb-RUNX1 inh – blocks binding between human CBF-beta and RUNX1; AlphaScreen CBFb-His/RUNX1-biotin binding, biochemical; Potency, µM (series often up to 59.8 µM), hits mostly inhibitors; 230,000 tested, under 10 active; Q01196+Q13951
Target sequence (Q01196 whole entry, looked up): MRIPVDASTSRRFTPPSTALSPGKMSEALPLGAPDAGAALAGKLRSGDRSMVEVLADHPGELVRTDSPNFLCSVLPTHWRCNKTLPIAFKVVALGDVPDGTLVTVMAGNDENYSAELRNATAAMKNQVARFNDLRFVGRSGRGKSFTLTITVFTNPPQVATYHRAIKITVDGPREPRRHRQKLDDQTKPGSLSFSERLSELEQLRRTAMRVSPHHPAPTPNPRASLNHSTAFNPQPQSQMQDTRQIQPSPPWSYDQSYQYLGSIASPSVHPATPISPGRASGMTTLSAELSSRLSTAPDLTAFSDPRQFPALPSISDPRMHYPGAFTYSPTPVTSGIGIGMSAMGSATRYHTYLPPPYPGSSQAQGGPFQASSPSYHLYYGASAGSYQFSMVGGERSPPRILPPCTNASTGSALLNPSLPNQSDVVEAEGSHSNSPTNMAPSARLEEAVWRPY
Target sequence (Q13951 whole entry, looked up): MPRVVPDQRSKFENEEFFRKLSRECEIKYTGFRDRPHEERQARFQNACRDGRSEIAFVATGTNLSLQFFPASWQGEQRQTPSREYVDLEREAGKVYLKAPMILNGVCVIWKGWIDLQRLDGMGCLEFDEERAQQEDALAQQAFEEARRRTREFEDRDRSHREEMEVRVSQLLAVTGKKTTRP
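Interaction loss through any mechanism counts as activity. Pre-formed complex of His-CBF-beta and biotin-RUNX1 (30 nM apiece) is incubated with compound 15 min, then with 50 ng nickel and 50 ng streptavidin beads for 90 min before AlphaScreen detection.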
PLK1 PBD inh – blocks phosphopeptide binding to human PLK1 polo-box domain; Plk1 PBD binding of FITC phosphopeptide, fluorescence polarization; Potency, µM, most hits filed as inhibitors; actives 2.8% (n = 360,000); also: series mostly up to about 57 µM; nearly all actives have a fitted effect of over 65% in size
MBNL1-CUG inh – blocks human MBNL1 binding to CUG repeat RNA; Q9NR56; TR-FRET MBNL1-His/biotin-(CUG)12 binding, 665/545 ratio; Potency, µM (top dose mostly 57.5 µM), actives largely listed as inhibitors; actives 0.036% (n = 280,000); AID 2675; active = well fitted inhibition curve with a large enough effect in the signal ratio, with a control signal flat, not every such curve was filed as active; inconclusive = small, poorly fitted or top-dose-only effect, or effect the other way, or a change in a side signal; inactive = no such curve, though single readings can be large or run the other way; the % refers to the signal ratio
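TR-FRET between His-tagged MBNL1 and biotin-(CUG)12 RNA, detected with Tb anti-His antibody (0.055 ng/ul) and streptavidin-XL665 (5 nM), 60 min at room temperature. Compounds titrated 92 nM to 58 uM; 665/545 nm ratio normalized to buffer and complex controls.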
A number is an active result; - = inactive; ? = inconclusive; . = not tested or not shown; ! = not confirmed by another sample; [ ] = another dose, or the depositor's remark. Unless noted, calls follow the shape of the dose curve; as a rule, active = well fitted curve in the direction sought with a large enough effect; inconclusive = small, poorly fitted or top-dose-only effect, or another doubt; inactive = no such curve, though single readings can be large; an effect the other way counts as inactive or inconclusive.

SMILES | KCNH2 3.1 inh | KCNH2 WT inh | VDR inhibitor | CBFb-RUNX1 inh | PLK1 PBD inh | MBNL1-CUG inh
CC[C@H](NC(=O)[C@H](CCCN=C(N)N)NC(=O)[C@H](Cc1c[nH]c2ccccc12)NC(=O)[C@@H](N)CS)C(=O)N[C@@H](CCCN=C(N)N)C(=O)N[C@@H](Cc1ccc(O)cc1)C(N)=O | . | . | 40µM | - | . | .
OC(COc1ccccc1)CN1CCN(C(c2ccccc2)c2ccccc2)CC1 (stereo unspecified) | -109 | -120 | - | . | - | -
COc1ccccc1-c1nn2c(-c3cc(C)[nH]n3)nnc2s1 | . | . | - | . | . | .
CC(C)NC(=O)c1cnc2sc(N3CCCCCC3)nn2c1=O | . | . | - | . | . | .
Cn1c(=O)c2c(-c3ccccc3)n3c(c2n(C)c1=O)C(c1ccc([N+](=O)[O-])cc1)Nc1ccccc1-3 (stereo unspecified) | . | . | - | . | . | .
CCN1CCC(n2nccc2NC(=O)c2ccccc2Cl)CC1 | - | - | - | . | - | .
CCOC1=NN(c2ncc(C(F)(F)F)cc2Cl)C(=O)C1 | - | - | - | - | 24µM | -
Cc1ccc(S(=O)(=O)Nc2nc(C)c(NC(=O)Nc3ccc(Cl)cc3Cl)s2)cc1 | . | - | - | - | 21µM | -
COc1ccc(N2C(=O)C(CC(=O)Nc3ccccc3)N(CCC3=CCCCC3)C2=O)cc1 (stereo unspecified) | . | . | - | . | . | .
Nc1ccccc1C#CC(=O)c1ccccc1 | - | - | ? | . | 8.4µM | -
Cn1ccc2c([N+](=O)[O-])cccc2c1=O | - | - | - | - | 30µM | ?
COc1ccccc1OCC(=O)Nc1nc(-c2ccc(Br)cc2)ns1 | . | . | - | . | . | .
CCOc1ccc(NC(=O)CSc2nnc(CNC(=O)C34CC5CC(CC(C5)C3)C4)n2CC)cc1 | . | . | - | . | . | .
CC(C)(C)OC(=O)N1CCC(c2c(C(=O)NCCN3CCOCC3)cnn2-c2ccc(F)cc2F)CC1 | . | . | - | . | . | .
O=C(N/N=C/c1ccccn1)c1[nH]c2ccc([N+](=O)[O-])cc2c1-c1ccccc1 | - | - | - | ? | - | -
CCOC(=O)C(NC(=O)CC)(Nc1ccc(S(=O)(=O)Nc2onc(C)c2C)cc1)C(F)(F)F (stereo unspecified) | - | - | - | - | 27µM | -
C/C=C/c1ccc(OC(C)[C@@H](O)c2ccc(O)c(OC)c2)c(OC)c1 (stereo partly specified) | . | . | - | - | . | .
O=C(COC(=O)c1ccccc1)NCC1CCCO1 (stereo unspecified) | - | - | - | - | - | -
C#CCSc1nc2sc3c(c2c(=O)n1-c1cccc(OC)c1)CCN(C(C)=O)C3 | . | . | - | . | . | .
CC1=C(C(N)=O)C(c2ccccn2)n2nc(-c3ccccc3Cl)nc2N1 (stereo unspecified) | -170 | -146 | - | - | - | ?
CCOc1ccccc1NC1(c2ccccc2)C(=O)c2ccccc2C1=O | . | . | - | . | . | .
COc1ccc2nc(SCC(=O)Nc3cc(OC)c(OC)cc3C(=O)O)c(C)cc2c1 | - | - | - | - | 29.9µM | -
CCCCCCCCCCCCCC/C(C(=O)O)=C(\C)C(=O)O | . | . | - | - | . | .
O=c1c(F)cn(C2CCCO2)c(=O)n1Cc1ccc(Cl)cc1 (stereo unspecified) | - | - | - | - | 27µM | ?
COc1ccc(-c2nnc3n2N=C(c2c(OC)cccc2OC)CS3)cc1OC | . | . | . | - | . | .
SMILES | KCNH2 3.1 inh | KCNH2 WT inh | VDR inhibitor | CBFb-RUNX1 inh | PLK1 PBD inh | MBNL1-CUG inh
COC(=O)COc1ccc(/C=N/NC(=O)CN(c2ccccc2OC)S(=O)(=O)c2ccccc2)cc1 | -89.2 | - | - | . | - | -
COc1ccccc1/C=C/C(=O)c1ccccc1 | - | - | 79.4µM | - | - | -
Cc1ccc([N+](=O)[O-])c(C)c1 | . | . | . | - | . | .
CCOC(=O)c1c(NC(=O)c2cc(-c3ccc(Br)cc3)on2)sc(C)c1C | . | . | 79.4µM | . | . | .
CCOc1ccc(-n2cc(-c3ccccc3)c3c(N4CCC(C)CC4)ncnc32)cc1 | . | . | - | . | . | .
O=C(Nc1c(Cl)cccc1Cl)c1cccc2c1C(=O)N(C1CCCCC1)C2 | . | . | - | . | . | .
CCC[N+](CC#Cc1ccccc1)(CCC)CC(=O)OCC | -71 | - | - | - | - | -
CC1(C)CC(=O)C(C(C2=C(O)CC(C)(C)CC2=O)c2cccs2)C(=O)C1 (stereo unspecified) | - | - | 50µM | - | 4.7µM | -
CC1=CC2=NC(=O)CC(C)(C(=O)N(CC(=O)NC3CCCC3)c3ccccc3F)N2C=C1 (stereo unspecified) | - | - | - | . | - | -
CSc1nnnn1CCn1nnnc1SC | - | -243 | - | - | - | -
Cn1c(=O)n(C)c2cc(N3CCCCC3)c(NC(=O)Nc3ccc(Br)cc3)cc21 | . | . | - | . | . | .
Cc1ccc2nc(-c3cccc(-c4nc5ccc(C)cc5o4)n3)oc2c1 | . | . | 50µM | . | . | .
COc1ccc(CN2C(=O)/C(=C/c3ccncc3)SC2=S)cc1 | - | - | 50.1µM | - | ? | -
Cc1ccc(SCc2nc(-c3ccncc3)no2)cc1 | - | - | - | - | 2.99µM | -
Cc1ccc(C)c(/C=N/Nc2nc3ccccc3c(=O)n2O)c1 | - | - | - | - | 23.8µM | -
CCOC(=O)c1ccc2[nH]c3c(c2c1)CCCC3 | - | - | - | . | - | -
COc1ccccc1N(C)S(=O)(=O)c1ccc(Cl)c(C(=O)NC2=NCCS2)c1 | -76.1 | - | - | - | - | -
CCCCc1c(C)c(C#N)c2[nH]c3ccccc3n2c1=O | - | - | - | - | - | -
COc1ccc(CN2C(=O)C(C)N(C(=O)c3c(F)cccc3F)c3ccccc32)cc1 (stereo unspecified) | - | - | - | . | - | -
N#CCCn1cc(C(=O)Nc2ccc(C(=O)O)cc2)c(-c2cccs2)n1 | - | . | ? | - | 6µM | -
O=C(O)Cn1nc(-c2ccc(F)cc2)oc1=O | - | - | ? | - | 23.8µM | -
CC(=O)Oc1ccc2occ(/C=N/c3cc(=O)[nH]c(=S)[nH]3)c(=O)c2c1 | - | - | 28µM | - | 5.3µM | ?
COc1cccc(OC)c1C(=O)NC(=S)Nc1ccc2oc(=O)ccc2c1 | - | - | - | - | - | -
Cc1ccc(NS(=O)(=O)c2ccc3[nH]c(=O)oc3c2)c(C)c1 | - | - | ? | . | 29.9µM | -
O=c1[nH]nc(N2CCOCC2)c(=O)[nH]1 | - | - | ? | - | 4.74µM | -
Cc1ccc(CNC(=O)c2c(-c3ccccc3Cl)noc2C)o1 | . | . | - | . | . | .
COc1ccc(CNC(=O)c2cnn3c(C)c(Cc4ccc(F)cc4)c(C)nc23)cc1 | . | . | - | . | . | .
OC(COc1ccccc1)CN1CCCC1 (stereo unspecified) | - | - | - | - | - | -
COc1ccc(NC(=O)CSc2cn(CCNC(=O)c3c(F)cccc3F)c3ccccc23)cc1 | . | . | - | . | . | .
